iPSC survival up – increases survival of single human iPS cells | hiPSC single-cell survival, ATPlite luminescence; 100% = ROCK inhibitor wells, 0% = DMSO | survival enhancement, % at 20 µM | 360,000 compounds, 0.044% hits; in the data active = survival enhancement above about 18%;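 also: cells exposed to compounds for 16 hours before the ATP read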
TWEAK Fn14 block – blocks TWEAK-Fn14 interaction in a reporter cell assay | TWEAK-stimulated Fn14 reporter cells, luciferase luminescence, 8 h | inhibition, % at 10 µM | 360,000 compounds, 2% hits | AID 1159606; in the data active = inhibition above about 50%
CF NFkB block – blocks PAF-induced NF-kB reporter in cystic fibrosis cells. inhibition, % at 5 µM. 360,000 compounds, 0.86% hits. KKLEB NF-kB-GFP reporter, GFP fluorescence overnight;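 active = at least 50% inhibition at 5 µM, scaled per plate between neutral and stimulator controls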;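 also: PAF is a Pseudomonas aeruginosa culture filtrate used as stimulus; plate controls were PAF-stimulated DMSO wells for no effect and unstimulated DMSO wells for full effect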
LGR2 inh – blocks bursicon-induced cAMP signaling via Drosophila LGR2; inhibition, % at 9.99 µM; 380,000 compounds, 0.35% hits; AID 720647; HEK293 LGR2, CRE-luciferase, bursicon-stimulated, 4 h;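 active = drop in luminescence signal, shown as inhibition above about 50% in the replicate tests, limit read from the data, passing the limit was not always enough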;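 also: agonist challenge used bursicon conditioned medium at about half maximal strength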
KKLEB cytotox – counter-screen for CF NF-kB inhibitors: cytotoxicity; KKLEB CF airway cells viability, ATPlite luminescence, overnight; stronger effect = lower value; cells stimulated with P. aeruginosa culture filtrate; activity change (cytotoxicity), % at 5 µM; 360,000 compounds, 0.36% hits; AID 602141;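 active = corrected activity change at or below -50% at 5 µM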
HIF-2a inh – inhibitors of HIF-2a. 786-0 RCC cells HIF-2a reporter, luciferase luminescence, overnight. inhibition, % at 18.8 µM. 360,000 compounds, 0.72% hits. AID 624352;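 active = inhibition of the luminescence signal of 40% or more relative to plate controls, in a single-dose primary screen at 18.75 µM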
Mdm2-MdmX confirm – Mdm2/MdmX (human) interaction inhibition, confirmed; AID 504601; SaOS-2 split-luciferase Mdm2/MdmX complementation, luminescence; shares compounds with HIF-2a inh; 740 compounds, 99% hits; inhibition, % at 8 µM;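 active = mean inhibition of the luminescence signal across two replicates at or above 26 percent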
Target sequence (O15151 whole entry, looked up): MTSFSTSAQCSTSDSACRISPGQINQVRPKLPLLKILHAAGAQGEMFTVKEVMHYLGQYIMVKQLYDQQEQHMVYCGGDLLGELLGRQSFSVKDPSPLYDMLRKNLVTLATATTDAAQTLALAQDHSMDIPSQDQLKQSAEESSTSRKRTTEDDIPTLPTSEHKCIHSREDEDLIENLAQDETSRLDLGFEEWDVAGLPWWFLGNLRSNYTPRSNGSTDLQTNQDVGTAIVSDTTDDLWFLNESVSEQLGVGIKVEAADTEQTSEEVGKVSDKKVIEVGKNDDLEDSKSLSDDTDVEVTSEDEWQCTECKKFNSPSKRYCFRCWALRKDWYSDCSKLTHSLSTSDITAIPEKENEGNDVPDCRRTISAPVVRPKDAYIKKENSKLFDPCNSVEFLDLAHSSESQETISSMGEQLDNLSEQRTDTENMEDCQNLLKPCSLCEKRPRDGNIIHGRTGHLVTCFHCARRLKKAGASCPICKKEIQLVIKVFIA
Target sequence (Q00987 whole entry, looked up): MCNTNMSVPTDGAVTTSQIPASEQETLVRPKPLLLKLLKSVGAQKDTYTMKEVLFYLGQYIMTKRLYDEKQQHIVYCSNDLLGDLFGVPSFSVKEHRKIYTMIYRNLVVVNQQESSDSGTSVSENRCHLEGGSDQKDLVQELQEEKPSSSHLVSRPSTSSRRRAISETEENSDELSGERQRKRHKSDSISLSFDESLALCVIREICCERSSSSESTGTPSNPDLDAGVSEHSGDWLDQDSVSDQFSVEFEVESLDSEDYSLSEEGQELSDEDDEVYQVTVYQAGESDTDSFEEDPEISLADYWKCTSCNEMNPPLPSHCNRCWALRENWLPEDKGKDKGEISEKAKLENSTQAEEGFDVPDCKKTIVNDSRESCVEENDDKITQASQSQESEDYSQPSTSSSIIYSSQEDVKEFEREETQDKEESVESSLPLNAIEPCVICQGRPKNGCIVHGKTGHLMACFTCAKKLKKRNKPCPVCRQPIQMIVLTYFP
HIF-2a conf – confirmation of HIF-2a inhibitors; 786-0 RCC cells, HIF-2a luciferase reporter luminescence, overnight; shares compounds with HIF-2a inh; inhibition, % at 18.8 µM; 1,800 compounds, 56% hits;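 active = mean inhibition across four replicates of at least 40 percent at the single tested concentration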
HIF-1a counter – counter-screen for HIF-2a inhibitors: HIF-1a inhibition in MiaPaCa-2 cells. MiaPaCa-2 HIF-1a luciferase reporter, desferoxamine, overnight. AID 651589. 1,800 compounds, 72% hits. inhibition, % at 18.8 µM. shares compounds with HIF-2a inh;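 active = mean inhibition of the reporter signal across four replicates at the single tested dose of 50% or more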
* marks the source's active call; other numbers are inactive results; ? = inconclusive; · = no result shown. Most compounds without a hit are left out; they make up all but 2.3% or so of the library.

SMILES | iPSC survival up | TWEAK Fn14 block | CF NFkB block | LGR2 inh | KKLEB cytotox | HIF-2a inh | HIF-2a conf | HIF-1a counter | others
COc1ccc2c(c1)C1(Nc3ccccc3-c3nc4ccccc4n31)C(=O)N2 (stereo not drawn) | 8 | 2 | 0 | · | 1 | 8 | · | ·
COc1cc(/C=C/C(=O)c2ccc(NS(=O)(=O)c3ccc(C)cc3)cc2)cc(OC)c1O | -2 | 60* | -14 | 47 | 13 | 54* | 64* | 104*
C/C=C/c1ccc([C@H]2[C@@H](CO)N(CC3CCOCC3)C23CN(S(=O)(=O)CC)C3)cc1 | · | · | · | 1 | · | · | · | ·
Cc1noc(C)c1S(=O)(=O)N(C)C[C@@H]1Oc2ccc(NS(=O)(=O)c3ccccc3)cc2C(=O)N([C@@H](C)CO)C[C@@H]1C | · | · | · | -16 | · | · | · | ·
CN1C(=O)c2cc(NC(=O)c3cccs3)ccc2OC[C@@H]2O[C@@H](CC(=O)O)CC[C@H]21 | · | · | · | -1 | · | · | · | ·
COc1ccc(CCNC(=O)c2nnn(-c3ccccc3OC)c2N)cc1OC | -2 | -3 | -12 | · | 4 | -6 | · | ·
CCC1Oc2ccc(C)cc2N(CC(=O)N(Cc2cccnc2)Cc2cccc(F)c2)C1=O (stereo not drawn) | -3 | 14 | -5 | · | 1 | 15 | · | ·
COc1cccc(-c2coc3cc4oc(=O)c(CCC(=O)O)c(C)c4cc23)c1 | -1 | 3 | -40 | 2 | 1 | 40* | 57* | 51*
C[C@@H]1CN([C@@H](C)CO)C(=O)c2cc(NC(=O)CCCN(C)C)ccc2O[C@@H]1CN(C)Cc1ccc(C(=O)O)cc1 | · | · | · | 8 | · | · | · | ·
COc1ccc2nc(NC(=O)CSc3nnc(C)s3)sc2c1 | -2 | 3 | -4 | -29 | -7 | -165 | · | ·
COc1ccc2c3c(n(C)c2c1)[C@H](CO)N(C(=O)Nc1ccccc1F)CC31CCN(C(=O)c2ccccc2F)CC1 | · | · | · | -7 | · | · | · | ·
N#C/C(=C/c1cccc(O)c1)C(=O)NCc1ccc(Cl)cc1 | -1 | 19 | 19 | 13 | -9 | 77* | 30 | 46
Cc1cccc(CS(=O)(=O)c2nnc([C@H](Cc3ccccc3)NC(=O)OC(C)(C)C)o2)c1 | 0 | 29 | 69* | · | -22 | 8 | · | · | Mdm2-MdmX confirm=103*
C[C@@H]1CN([C@@H](C)CO)C(=O)c2cc(C#CCN(C)C)cnc2O[C@@H]1CN(C)Cc1ccncc1 | · | · | · | 3 | · | · | · | ·
C[C@@H]1CN([C@@H](C)CO)C(=O)c2cc(NC(=O)CCC(F)(F)F)ccc2O[C@@H](C)CCCCO[C@H]1CN(C)C(=O)CCC(F)(F)F | · | · | · | -2 | · | · | · | ·
CCOC(=O)COc1ccc(/C=C/[N+](=O)[O-])c(OCC(=O)OCC)c1 | -2 | -48 | 16 | 12 | -15 | 75* | 7 | 90*
O=C(Nc1cc(F)ccc1F)N[C@@H]1CC[C@@H](CCn2cc(C3CCCC3)nn2)O[C@H]1CO | · | · | · | -18 | · | · | · | ·
Cc1ccc(-c2nc(NC(=O)c3nn(C)cc3[N+](=O)[O-])sc2C)cc1 | -5 | 59* | 89* | 44 | -64* | 93* | 85* | 105* | Mdm2-MdmX confirm=103*
O=C(Nc1ccc(N2CCN(Cc3ccccc3F)CC2)cc1)c1ccc([N+](=O)[O-])o1 | 0 | 27 | 81* | 13 | -77* | 93* | 31 | 105*
COCC#Cc1ccc2c(c1)O[C@@H](CN(C)S(=O)(=O)c1ccc(C)cc1)[C@@H](C)CN([C@H](C)CO)S2(=O)=O | · | · | · | 0 | · | · | · | ·
Cc1cc(C(=O)CCl)c(C)n1CCc1ccc(Cl)cc1 | -2 | 5 | 30 | 4 | -30 | 48* | 49* | 105*
CCc1ccc(NC(=O)c2cnn3ccccc23)cc1 | -5 | 93* | 4 | · | -17 | 50* | 68* | 75*
C(#CC12CC3CC(CC(C3)C1)C2)CN1CCOCC1 | -1 | 1 | 4 | 5 | -4 | 41* | 4 | -6
O=[N+]([O-])c1ccc(-c2ccc(/C=N/Nc3nc(NCc4ccccc4)nc(N4CCOCC4)n3)o2)cc1 | -3 | -6 | 51* | -13 | -90* | 59* | 16 | 41 | Mdm2-MdmX confirm=102*
CC(C)n1c(/C=C/[C@H](O)C[C@H](O)CC(=O)O)c(-c2ccc(F)cc2)c2ccccc21 | 0 | 19 | 31 | · | -28 | 45* | 25 | -25
SMILES | iPSC survival up | TWEAK Fn14 block | CF NFkB block | LGR2 inh | KKLEB cytotox | HIF-2a inh | HIF-2a conf | HIF-1a counter | others
CNC[C@@H]1Oc2cc(-c3ccncc3)ccc2S(=O)(=O)N([C@H](C)CO)C[C@H]1C | · | · | · | -6 | · | · | · | ·
CC(=O)CC1OC(=O)C(Br)=C1NCc1ccccc1 (stereo not drawn) | -4 | 37 | 9 | · | -10 | 42* | 17 | 76*
Cc1cc(N/C=C/C(=O)c2ccccc2)ccc1Br | -1 | 9 | 5 | 0 | -31 | -183 | · | ·
Clc1ccc(Nc2nnc(-c3ccc4c(c3)OCO4)o2)cc1 | · | · | · | -50 | · | · | · | ·
Cc1ccc(NC(=O)C2=C(c3ccccc3)S(=O)(=O)CCS2(=O)=O)cc1 | -1 | 88* | 96* | 38 | -72* | 81* | 81* | 102* | Mdm2-MdmX confirm=103*
Cc1c(CCC(=O)N2CCC[C@H]2C(=O)O)c(=O)oc2cc3oc4c(c3cc12)CCCC4 | 2 | 76* | 24 | · | -5 | 65* | 79* | 39
O=C(Nc1sc2c(c1C(=O)O)CCCC2)c1cccs1 | 2 | 31 | 9 | · | 1 | -174 | · | ·
CC(=O)Nc1nc2cc3c(cc2s1)OCO3 | -1 | -10 | -22 | -21 | 9 | -230 | · | ·
CCN(Cc1ccccc1)c1ccc(/C=N/N=C(N)N)cc1 | -2 | 44 | 35 | 62* | -18 | 93* | 3 | 108* | Mdm2-MdmX confirm=103*
O=C(CCCN1C(=O)/C(=C/c2ccccc2)SC1=S)Nc1cccc(O)c1 | -2 | 30 | 8 | 7 | -9 | 73* | · | · | Mdm2-MdmX confirm=103*
COc1ccccc1-c1nnc(Sc2nc([N+](=O)[O-])nn2C)o1 | -4 | 84* | 48 | 31 | -35 | 0 | · | · | Mdm2-MdmX confirm=97*
O=Cc1ccc(-c2cccs2)s1 | 1 | -18 | 3 | ? | -19 | 44* | 52* | -13
CCNC(=O)C[C@@H]1CC[C@@H](NS(=O)(=O)c2ccc(F)cc2)[C@@H](CO)O1 | · | · | · | -11 | · | · | · | ·
O=C(NCc1cccnc1)/C(=C\c1ccc(-c2ccc(Br)cc2)o1)S(=O)(=O)c1ccccc1 | -3 | 100* | 86* | 102* | -56* | 93* | 98* | 106* | Mdm2-MdmX confirm=103*
O=C(Cc1ccccn1)N1CC(=O)N2[C@@H](CO)[C@@H](c3ccc(-c4ccc(F)cc4)cc3)[C@@H]2C1 | · | · | · | -1 | · | · | · | ·
CCC(=O)N1CCN(c2ccc(NC(=O)c3ccc([N+](=O)[O-])o3)cc2)CC1 | 0 | -1 | 56* | 5 | -21 | 61* | 31 | 74*
C[C@H]1CN([C@@H](C)CO)S(=O)(=O)c2ccc(-c3cccnc3)cc2O[C@H]1CN(C)CC1CCOCC1 | · | · | · | 16 | · | · | · | ·

Screening data as filed in PubChem.
